USP30 inh = blocks human USP30 ubiquitin-rhodamine cleavage. purified USP30, Ub-rhodamine cleavage fluorescence. inhibition, % at 25 µM. AID 1645860. hit rate 5.3% among 47,000
USP17 block = human USP17-like deubiquitinase inhibition | purified USP17, Ub-rhodamine cleavage fluorescence, 3 h | inhibition, % at 50 µM | hit rate 6.5% among 47,000 | AID 1645855
Target sequence (A8MUK1 whole entry, looked up): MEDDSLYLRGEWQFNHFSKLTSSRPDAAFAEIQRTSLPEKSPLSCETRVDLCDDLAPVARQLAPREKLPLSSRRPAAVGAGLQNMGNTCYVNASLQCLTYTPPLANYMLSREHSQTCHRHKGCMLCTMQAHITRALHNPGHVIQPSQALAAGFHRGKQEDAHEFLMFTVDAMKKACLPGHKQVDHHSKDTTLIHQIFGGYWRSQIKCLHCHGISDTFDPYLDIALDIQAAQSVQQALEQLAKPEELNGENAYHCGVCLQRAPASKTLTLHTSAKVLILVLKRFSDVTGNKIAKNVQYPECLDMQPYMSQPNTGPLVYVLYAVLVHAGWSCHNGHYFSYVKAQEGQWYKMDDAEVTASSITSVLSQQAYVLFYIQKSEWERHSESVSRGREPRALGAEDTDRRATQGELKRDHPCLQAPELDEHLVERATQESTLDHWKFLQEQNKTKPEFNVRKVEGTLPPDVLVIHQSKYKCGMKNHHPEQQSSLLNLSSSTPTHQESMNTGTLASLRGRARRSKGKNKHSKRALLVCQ
USP10 inh = human USP10 deubiquitinase inhibition; hit rate 1.1% among 47,000; purified USP10, Ub-rhodamine fluorescence, 60 min; inhibition, % at 20 µM; Q14694
USP28 block = blocks human USP28 ubiquitin-rhodamine cleavage; purified USP28, Ub-rhodamine cleavage fluorescence, 30 min; inhibition, % at 25 µM; hit rate 3% among 47,000
USP8 block = blocks human USP8 ubiquitin-rhodamine cleavage. inhibition, % at 20 µM. P40818. AID 1645853. purified USP8, Ub-rhodamine cleavage fluorescence, 30 min. hit rate 4.2% among 47,000
* marks the source's active call; other numbers are inactive results; · = no result given. Hits are enriched below; roughly 14% of the tested compounds scored in any of these assays. Rule as the data show it: active = inhibition above about 30%; inactive = the rest.

SMILES | USP30 inh | USP17 block | USP10 inh | USP28 block | USP8 block
Cc1ccc2oc(SCC(=O)NCc3ccccc3)nc2n1 | -8 | -8 | 0 | -6 | 8
Cc1csc(-c2[nH]ncc2-c2ccsc2)n1 | 24 | 13 | 5 | 34* | 24
CC(C)(C)c1cc(C(=O)NCc2ccnc(C3CCCOC3)n2)n[nH]1 (centres undefined) | -13 | 6 | 0 | -5 | -5
Cc1ccc(C(=O)N2CCc3cc(-c4csc(NC(=O)Cn5nnc6ccccc65)n4)ccc32)cc1 | 8 | 43* | 14 | 23 | 57*
CC(C)OC(=O)c1cc2c(ccn2-c2ccc(F)cc2)n1CC(=O)NC1CCCCC1 | 19 | 23 | -5 | 18 | 23
O=C(NCCc1c[nH]c2ccccc12)NCc1ccc(Cl)cc1Cl | 32* | 21 | 9 | 21 | 2
CC(C)(C)CC(=O)N1CCC(c2nc3c(nnn3Cc3ccccc3Cl)c(=O)[nH]2)CC1 | 20 | 2 | 6 | 5 | 6
Cc1nnc(SCC(=O)Nc2ccc3[nH]c(=O)[nH]c3c2)n1-c1ccccc1 | -13 | 34* | -7 | 2 | -33
Cc1cc(C)c2cc3c(nc2c1)OC(=O)N(Cc1ccco1)C3 | 30 | 56* | 3 | 40* | 19
Cc1ccnc(SCc2cc(=O)c(OC(=O)c3c(F)cccc3Cl)co2)n1 | 26 | 39* | 0 | 16 | 31*
Cc1ccc(NC(=O)c2nnn(-c3ccccc3Br)c2C)cc1C | 10 | 11 | 5 | 84* | 20
COc1ccc(-n2nnc(-c3nc(-c4ccccc4F)no3)c2N)cc1 | · | 52* | 5 | · | 1
COc1cnc(CSc2ncccn2)cc1OCC(=O)Nc1cccc(F)c1 | 32* | -7 | 3 | 4 | -61
Cc1cccc(NC(=O)Cn2c(N3CCOCC3)nc(C)cc2=O)c1 | 1 | -1 | 0 | -11 | 0
O=C(/C=C/c1ccc(F)cc1)N1CCc2ccccc2C1 | 1 | 62* | 1 | 28 | 88*
CCc1cccc(C)c1NC(=O)Cn1cc2c(n1)CCC(C)C2 (centres undefined) | 13 | 11 | 0 | 18 | 23
CC(Oc1ccc(F)cc1)C(=O)N1CCN(CCc2ccccn2)CC1 (centres undefined) | 5 | 8 | 1 | 0 | 11
CCC(C)c1ccc(NC(=O)COc2nc3ccccc3nc2C)cc1 (centres undefined) | -4 | 47* | -12 | -6 | -5
O=C(NCc1cccc(Cl)c1)c1nc(CS(=O)(=O)c2ccccc2)no1 | -19 | · | -4 | 21 | -7
Oc1ccc2ccccc2c1CN1CCCC1 | -2 | 17 | 1 | 5 | 38*
Cc1ccc2c(=O)c(C(=O)Nc3ccc(F)cc3)cn(CC(=O)NC3CCCC3)c2n1 | -47 | · | -5 | -18 | 7
Cc1cc2nc(N3CCN(C(=O)c4ccccc4)CC3)c3ccccc3n2n1 | 34* | 16 | 1 | 4 | 1
Oc1ccccc1CNc1nc2ccccc2n1CCN1CCCCC1 | 2 | 0 | 3 | -4 | 8
COc1cc(C2CCN(S(=O)(=O)c3cccc(C)c3)CC2)on1 | 14 | 15 | 1 | 0 | 23
Cc1cc(F)ccc1NC(=O)Cn1c(C)cc(C)c1-c1nc(C2CC2)no1 | -7 | 48* | 5 | 4 | 0
SMILES | USP30 inh | USP17 block | USP10 inh | USP28 block | USP8 block
Cc1ccc(C(O)Cn2cc(C(=O)Nc3ccc(F)c(F)c3)nn2)cc1 (centres undefined) | 10 | 0 | 7 | 1 | 2
COc1ccc(NC(=O)Cc2sc(Nc3cccc(OC)c3)nc2O)cc1 | -27 | 1 | 6 | 1 | -10
COc1cccc2c(C)nc(NC3=NCN(CCc4ccccc4)CN3)nc12 | 33* | 0 | -3 | 15 | 11
CCOc1ccc(N2C(=O)c3ccccc3C2C(=O)NCc2ccccc2OC)cc1 (centres undefined) | 52* | 35* | -3 | 14 | 27
Cc1nc2sc3c(SCC(=O)NC(c4ccccc4)c4ccccc4)ncnc3c2c2c1COC(C)(C)C2 | 7 | -7 | 0 | 0 | -1
CC(C)(C)c1cc(NC(=O)C2CCCO2)no1 (centres undefined) | -13 | -3 | 1 | -9 | -4
O=C(CCCCn1c(=O)[nH]c2ccccc2c1=O)Nc1cccc(Cl)c1 | 20 | 80* | 20 | 8 | 81*
CN1CC(=O)N(C2CCCNC2)Cc2c(NC3CCCCCC3)ncnc21 (centres undefined) | -26 | -47 | -6 | 4 | -104
O=[N+]([O-])c1ccc(N2CCN(c3ncnc4c3[nH]c3ccc(F)cc34)CC2)cc1 | 8 | 65* | -4 | 3 | -15
CCOC(=O)c1cc(NC(=O)COc2ccccc2)ccc1N1CCOCC1 | 17 | -3 | 0 | -1 | 1
Cc1c(CC(=O)NC2CC2)c(=O)oc2cc3c(cc12)CCC1(CCCCC1)O3 | 26 | 13 | -4 | 14 | 16
O=C1CCC(=O)NCCCCCN(O)C(=O)CCC(=O)NCCCCCN(O)C(=O)CCC(=O)NCCCCCN1 | 44* | 13 | 0 | 18 | 9
Cc1ccc(Nc2nc(O)c(CC(=O)Nc3ccc(C)cc3C)s2)cc1 | 9 | 37* | 38* | 0 | 46*
COc1ccc(CC(NC(C)=O)C(=O)NC2CCN(c3nc(OC)nc(OC)n3)CC2)cc1 (centres undefined) | 32* | 17 | 0 | 18 | 7
Cc1ccc(C(CNC(=O)COc2ccccc2)N2CCC(C)CC2)o1 (centres undefined) | -57 | -17 | -4 | -11 | -5
CCN1CCN(C(=O)c2n[nH]c3c2CC(C)CC3)CC1 (centres undefined) | 26 | 17 | 1 | 14 | 17
O=C(Nc1nccn(-c2ccc(Br)cc2)c1=O)c1ccccn1 | 7 | 8 | -2 | 0 | -28
O=C(Cc1nnc2c(-c3nc(C4CC4)no3)cccn12)N1CCCCCC1 | -74 | -7 | -3 | -10 | 43*
Cc1ccc(NC(=O)c2ccc(C)c(C)c2)cc1C | 25 | 26 | 6 | 40* | 29
Cc1cc(Nc2ccc(Cl)cc2)n2nc(-c3ccco3)nc2n1 | -163 | 36* | -7 | 0 | 9
Cc1cccc(N2C(=O)/C(=C\c3ccc4c(c3)OCO4)c3ccccc3C2=O)c1 | -14 | 42* | -1 | 8 | 76*
COc1ccc(-c2cc3nc([C@H](C)NC(=O)Cc4ccccc4C)nn3cn2)cc1 | 27 | 61* | 36* | 20 | 94*
O=S(=O)(Nc1ccc2[nH]ncc2c1)c1ccc2c(c1)CCC2 | -6 | 7 | 2 | 1 | 11
Cc1ccc(C)c(Cn2nnc3c(=O)[nH]c(C4CCN(S(=O)(=O)c5ccc(S(=O)(=O)NC6CC6)cc5)CC4)nc32)c1 | 52* | 30* | 26 | 42* | -42
COc1ccc(C2CC(=O)C3=C(C2)Nc2ccccc2N(C(=O)C2CC2)C3c2cc(OC)c(OC)c(OC)c2)cc1 (centres undefined) | 12 | 3 | 22 | -8 | 16
COc1ccc(C(=O)Nc2nc3n(n2)C(c2ccccc2)CC(=O)N3)cc1 (centres undefined) | 35* | 73* | 17 | 10 | 76*
c1ccc2c(-c3nc(C4CC4)no3)nnc(NCc3ccncc3)c2c1 | 29 | 53* | -2 | 4 | 3
COc1ccc(-c2cc(C(=O)NCC(c3ccc(C)cc3)N3CCCC3)no2)cc1 (centres undefined) | -99 | -31 | -10 | -27 | -1
